# Assay results as given in PubChem BioAssay (EPA / NIEHS).
# Results filed as inconclusive are left out. A structure can be active in one record and inactive in another. The source made the active and inactive calls. The calls were made as follows: active = hit-call score of the fitted dose curve at least 0.9, where 1 is the maximum; inconclusive = response in the unintended direction; inactive = score below 0.9.
# Assay: CCTE_Mundy_HCI_iCellGluta_NOG_NeuriteCount: CCTE's Neurite Outgrowth Assay in iCellGluta cells for Neurite Count, Mundy Lab (AID 2284342);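 also: chemical exposure about 48 hours starting 2 hours after plating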
# Method: CCTE_Mundy_HCI_iCellGluta_NOG is a multiplexed, cell-based-readout assay that uses iCell GlutaNeurons from FUJIFILM Cellular Dynamics, Inc. (FCDI), human glutamatergic enriched neurons derived from induced pluripotent stem (iPS) cells, with measurements taken at 50.33 hours after chemical dosing in a microplate: 96-well plate.CCTE_Mundy_HCI_iCellGluta_NOG_NeuriteCount is one of four components of the CCTE_Mundy_HCI_iCellGluta_NOG assay. It measures neurite outgrowth related to number of neurites using High Content Imaging of fluorescently labelled markers.Data from the assay component CCTE_Mundy_HCI_iCellGluta_NOG_NeuriteCount was analyzed at the endpoint CCTE_Mundy_HCI_iCellGluta_NOG_NeuriteCount in the positive analysis fitting direction relative to DMSO as the negative control and baseline of activity. Using a type of morphology reporter, loss-of-signal activity can be used to understand developmental effects.
# Exposure starts 2 hours post-plating by adding 10 ul of the working solution to 90 ul of media in the wells for a 1/10 dilution. Forty-eight hours after chemical treatment cells are fixed by direct addition of 100 ul of warm (37C) Dulbecco's phosphate buffered saline (DPBS) fixative solution containing 8% paraformaldehyde, 8% sucrose, and 0.1% of 3 mg/ml Hoechst 33342 into each well. Primary antibodies are prepared by dilution in Immunocytochemical Staining Buffer (ISB), 10X Dulbecco's PBS, 0.1% Saponin, 5% Bovine Serum Albumin, 0.5% NaN3 (Sodium Azide) and betaIII-tubulin (rabbit anti-betaIII-tubulin, 1:800) followed by Alexa Fluor-488 secondary (1:500) to label neuronal cell bodies and neurites. A Cellomics ArrayScan VTi HCS Reader is used for automated image acquisition and analysis of neurite outgrowth.
Structure (SMILES),AC50,outcome
Cc1c(COC(=O)[C@@H]2[C@H](/C=C(\Cl)C(F)(F)F)C2(C)C)cccc1-c1ccccc1,10.6 µM (active),–
N#CN=C1SCCN1Cc1ccc(Cl)nc1,–,inactive
O=C(Nc1ccccc1-c1ccc(Cl)cc1)c1cccnc1Cl,38.3 µM (active),inactive
COP(=S)(OC)SCn1nnc2ccccc2c1=O,24.4 µM (active),–
CCNC(=O)NC(=O)C(C#N)=NOC,–,inactive
CS(=O)(=O)c1cc(C(F)(F)F)ccc1C(=O)c1cnoc1C1CC1,–,inactive
CS(=O)(=O)c1ccc(C(=O)C2C(=O)CCCC2=O)c([N+](=O)[O-])c1,–,inactive
CO/N=C(/C1=NOCCO1)c1ccccc1Oc1ncnc(Oc2ccccc2Cl)c1F,24.4 µM (active),–
CC(C)(C)C(=O)C(Oc1ccc(Cl)cc1)n1cncn1 (stereo not given),–,inactive
CCSC(=O)N1CCCCCC1,–,inactive
CNC(=O)Oc1cccc2ccccc12,–,inactive
C=C(C)CN(CC)c1c([N+](=O)[O-])cc(C(F)(F)F)cc1[N+](=O)[O-],26.5 µM (active),–
CN/C(=N\[N+](=O)[O-])NCc1cnc(Cl)s1,–,inactive
COC(=O)N(C(=O)N1CO[C@@]2(C(=O)OC)Cc3cc(Cl)ccc3C2=N1)c1ccc(OC(F)(F)F)cc1,–,inactive
